Test systems include NCI-H23 lung; NCI-H226 lung; NCI-H322M lung; HOP-62 NSCLC; NCI-H460 lung; HOP-92 NSCLC; NCI-H522 lung; A549/ATCC NSCLC; 786-0 renal; COLO 205 colon; DU-145 prostate; K-562 leukemia; MALME-3M melanoma; MDA-MB-231 breast; RXF 393 renal; SF-268 CNS; SF-295 CNS; SF-539 CNS; UACC-257 melanoma; M14 melanoma.
Test in all cases: NCI-60 one-dose screen, 48 h (100 = growth as untreated, 0 = no growth, -100 = all killed)
Settings in all cases: 10 µM unless noted

From PubChem BioAssay (NCI) come the findings set out here.

Compounds without any hit were thinned out: in the full panel of roughly 83,000, 20% have a hit.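 Method: cells in 96-well plates; compound added at one concentration; 48 h incubation; percent growth measured; values under 10 scored active.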 Values without a mark were called inactive. The source made the active and inactive calls.

For the molecule `COc1ccc(C(=O)/C=C/c2ccc(Oc3nc(Nc4ccc(F)cc4)nc(N(C)C)n3)c(OC)c2)cc1`, the growth with NCI-H23 lung was 42%; with NCI-H226 lung, 69.7%; in the test with NCI-H322M lung, 80.4%; in the test on HOP-62 NSCLC, 100%; in the test on NCI-H460 lung, 26.2%; with HOP-92 NSCLC it was 57.4%. The growth in the test with NCI-H522 lung was 49.7%; with A549/ATCC NSCLC it was 64.7%; in the test with 786-0 renal, 57.3%; in the test on COLO 205 colon, 93.1%; with DU-145 prostate, 51.7%; in the test on K-562 leukemia, 26.4%. In addition, the growth is 79% in the test on MALME-3M melanoma; 53.9% with MDA-MB-231 breast; 50.6% in the test on RXF 393 renal; 51.8% with SF-268 CNS; 51.5% in the test with SF-295 CNS; 26.8% with SF-539 CNS. The growth in the test with UACC-257 melanoma is 42.5%; with M14 melanoma, 65.1%.

In the case of `N#Cc1c(-c2ccc(Br)cc2)nc2n[nH]c(-c3ccc(Br)cc3)c2c1-c1ccc(F)cc1`, the growth with NCI-H23 lung is 92.6%; with NCI-H226 lung, 87.5%; with NCI-H322M lung it was 90.6%; with HOP-62 NSCLC, 87.9%; in the test with NCI-H460 lung, 106%; in the test with HOP-92 NSCLC, 112%. Further, the growth in the test on NCI-H522 lung is 94.1%; in the test with A549/ATCC NSCLC, 99.7%; in the test with 786-0 renal, 102%; in the test with COLO 205 colon it was 92.1%; in the test on DU-145 prostate, 116%; in the test on K-562 leukemia, 76.4%. For the same molecule, the growth in the test on MALME-3M melanoma was 86.2%; in the test on RXF 393 renal, 102%; in the test on SF-268 CNS it was 129%; in the test with SF-295 CNS, 98.9%; in the test on SF-539 CNS, 97.4%; in the test with UACC-257 melanoma it was 103%. Besides, the growth in the test on M14 melanoma was 97.7%.

As for `N#Cc1c(-c2cccc3ccccc23)cc(-c2cccc(OCC(=O)O)c2)[nH]c1=O`, the growth in the test on NCI-H23 lung was 97.7%; with NCI-H226 lung, 93.6%; in the test on NCI-H322M lung it was 96.1%; in the test with HOP-62 NSCLC, 105%; in the test with NCI-H460 lung, 101%; with HOP-92 NSCLC, 98.6%. In addition, the growth was 97.9% with NCI-H522 lung; 94.6% in the test on A549/ATCC NSCLC; 101% with 786-0 renal; 106% in the test on COLO 205 colon; 105% with DU-145 prostate; 94.2% in the test with K-562 leukemia. Besides, the growth in the test with MALME-3M melanoma is 87.3%; with RXF 393 renal, 105%; in the test on SF-268 CNS, 96.6%; with SF-295 CNS, 101%; with SF-539 CNS, 95.5%; with UACC-257 melanoma it was 97.8%. The growth in the test on M14 melanoma was 93.6%.

As for `Nc1cc2ccccc2c(=O)n1NC(=O)c1ccc(I)cc1`, the growth in the test on NCI-H23 lung was 97.3%; in the test with NCI-H226 lung it was 99.9%; in the test with NCI-H322M lung it was 98.6%; in the test on HOP-62 NSCLC, 98.5%; in the test with NCI-H460 lung, 100%; in the test with HOP-92 NSCLC it was 106%. Moreover, the growth in the test with NCI-H522 lung was 93.1%; in the test on A549/ATCC NSCLC, 94.6%; with 786-0 renal, 99.3%; in the test on COLO 205 colon it was 105%; in the test with DU-145 prostate, 102%; with K-562 leukemia, 90.4%. Besides, the growth in the test on MALME-3M melanoma is 97.4%; in the test with RXF 393 renal, 108%; in the test on SF-268 CNS, 94.9%; in the test on SF-295 CNS it was 97.6%; in the test with SF-539 CNS, 96.5%; in the test with UACC-257 melanoma it was 93.3%. In the test on M14 melanoma, the growth was 102%.

On to `O=C(/C=C/c1ccc(-c2ccccc2)cc1)c1nc2ccccc2n1Cc1ccc(Br)cc1`, for which the growth in the test on NCI-H23 lung is 24.7%; in the test on NCI-H226 lung, 24.3%; in the test on NCI-H322M lung, 72.4%; in the test on HOP-62 NSCLC, 56.4%; with NCI-H460 lung it was 16.8%; in the test on HOP-92 NSCLC, 40.1%. The growth is 71% in the test with NCI-H522 lung; 64.7% in the test with A549/ATCC NSCLC; 39.3% in the test on 786-0 renal; 76.7% in the test on COLO 205 colon; 80.5% with DU-145 prostate; 36% in the test on K-562 leukemia. Also, the growth was 44% in the test with MALME-3M melanoma; 35.3% with RXF 393 renal; 62.9% in the test on SF-268 CNS; 21.9% in the test with SF-295 CNS; 17.7% in the test on SF-539 CNS; 67.4% with UACC-257 melanoma. Further, the growth in the test with M14 melanoma is 74%.

With `CC1=C(C(=O)OCc2ccccc2)C(c2ccc(-n3cncn3)cc2)n2c(nc3ccccc32)N1` (stereo not drawn), the growth was 86% in the test on NCI-H23 lung; 77.6% in the test on NCI-H226 lung; 83.5% in the test with NCI-H322M lung; 64.6% in the test on HOP-62 NSCLC; 28.1% with NCI-H460 lung; 73.9% in the test on HOP-92 NSCLC. The growth was 19.3% in the test on NCI-H522 lung; 60.1% in the test with A549/ATCC NSCLC; 69.2% in the test with 786-0 renal; 37.9% in the test with COLO 205 colon; 67.7% in the test with DU-145 prostate; 14.3% in the test with K-562 leukemia. Also, the growth was 50.9% in the test on MALME-3M melanoma; 52.2% in the test with RXF 393 renal; 71.5% with SF-268 CNS; 19.9% in the test on SF-295 CNS; 38.3% in the test with SF-539 CNS; 51.5% in the test on UACC-257 melanoma. The growth with M14 melanoma is 50.5%.

As for `CSc1ccc(NC(=O)c2ccc3nn(/C(C#N)=C/c4ccccn4)nc3c2)cc1`, the growth in the test on NCI-H23 lung is -90.9% (active); in the test with NCI-H226 lung it was -90.5% (active); in the test on NCI-H322M lung, -54.5% (active); with HOP-62 NSCLC it was -70.3% (active); in the test on NCI-H460 lung, -64.5% (active); with HOP-92 NSCLC it was -33.9% (active). Also, the growth in the test on NCI-H522 lung is -84.6% (active); in the test on A549/ATCC NSCLC, -71.8% (active); in the test with 786-0 renal, -84.7% (active); in the test with COLO 205 colon, -79% (active); with DU-145 prostate, -100% (active); in the test on K-562 leukemia, -13.4% (active). Also, the growth in the test on MALME-3M melanoma was -89.4% (active); in the test on RXF 393 renal it was -94.9% (active); with SF-268 CNS it was -40% (active); with SF-295 CNS, -95.7% (active); with SF-539 CNS, -95% (active); in the test with UACC-257 melanoma, -89.3% (active). Also, the growth in the test with M14 melanoma is -86% (active).

Take `COc1cc(-c2ccc(/C=N/NC(=O)c3[nH]c4ccc(Br)cc4c3-c3ccccc3)o2)cc(OC)c1OC`: the growth in the test on NCI-H23 lung was 53.9%; in the test with NCI-H226 lung, 49.6%; in the test with NCI-H322M lung, 81.2%; in the test with HOP-62 NSCLC, 62.6%; with NCI-H460 lung it was 62.8%; in the test on HOP-92 NSCLC, 61.7%. The growth in the test on NCI-H522 lung is 82.8%; in the test with A549/ATCC NSCLC, 71.6%; in the test on 786-0 renal, 67.2%; in the test on COLO 205 colon, 94.7%; with DU-145 prostate, 81.1%; in the test on K-562 leukemia, 85.6%. Moreover, the growth was 95.4% in the test on MALME-3M melanoma; 88.7% in the test on RXF 393 renal; 59% with SF-268 CNS; 56.6% in the test with SF-295 CNS; -13.1% (active) in the test on SF-539 CNS; 92.1% in the test with UACC-257 melanoma. Also, the growth in the test on M14 melanoma was 74.9%.
